# Records with an inconclusive call do not appear. The source made the active and inactive calls. Cut-off read from the data, not from the text of the source, unless noted: active = inhibition above about 30%; inactive = the rest.
# Legend:
# [1] = Her2 expression decrease, cell viability multiplex – SKBR3 breast tumor cells, AlphaScreen, ATP viability, primary screen (AID 461;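 active = Her2 level under about 52% in both replicate screens, with viability over 70% of control, limit read from the data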;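 for Her2 level: lower value means less Her2 protein in the cells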;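 for viability: percent of carrier control wells set as 100% viability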); details: SKBR3 Her2 protein level, 18-24 h, measured here: SKBR3 viability, ATP luminescence, at 10 µM
# [2] = target: Receptor tyrosine-protein kinase erbB-2 (Homo sapiens) (UniProt P04626); experiment: as above; details: 18-24 h, at 10 µM, stronger effect = lower value
# [3] = reduced viability of SK-BR-3 breast cancer cells – cell-based, 24 h, human, pilot screen (AID 572;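 active = viability at or below 10% of carrier control in both of two separate runs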;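 note: compound exposure lasted between 18 and 24 h rather than exactly 24 h; 100% = carrier-treated control wells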); details: SK-BR-3 viability, CellTiter-Glo luminescence, at 10 µM, stronger effect = lower value
# [4] = HUVEC growth inhibition – cell-based, human, primary screen (AID 575;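 active = viability at or below 30% in both replicate assays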;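 note: 100% = median of untreated cell wells with 0.1% DMSO on each plate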); details: HUVEC proliferation, CellTiter-Glo luminescence, 72 h; at 10 µM; stronger effect = lower value
# [5] = H69AR cell proliferation blockers – human, duplicate replicates, primary screen (AID 580;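 active = viability at or under a set limit in both replicates, limit being median viability minus 3 SD, cut at about 48% in these data, passing the limit was not always enough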;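 note: 100% = mean luminescence of untreated wells and 0% = no signal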); details: H69AR lung tumor cells viability, ATP luminescence, 72 h; at 10 µM; stronger effect = lower value
# [6] = MRP1 drug-resistance reversers in H69AR cells – cell-based, doxorubicin co-treatment, pilot screen (AID 601;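 active = viability loss from added drug above about 55%, and viability with drug at most 40%, in both replicates, limit read from the data, passing the limit was not always enough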); details: CellTiter-Glo, 72 h, at 10 µM; for differential viability (reversal): stronger effect = higher value
# [7] = yeast transport mutant growth inhibition pilot in 384-well plates, post-Golgi transport modulator project (AID 636; in the data active = inhibition above about 31%); details: absorbance 615 nm, about 18 h, stronger effect = higher value
# [8] = growth suppression of yeast trafficking mutant, preliminary HTS, modulators of trafficking downstream of Golgi apparatus project, 1536-format plate, OD 615 nm (AID 637); details: yeast transport mutant growth, absorbance 615 nm, 18 h; stronger effect = higher value
# [9] = S. cerevisiae growth inhibition in permissive medium (OD615), pilot counter-assay for S. cerevisiae lifespan shortening project, permissive growth control (AID 705;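 active = growth inhibition above 25% in both replicates, a cutoff set 3 SD above the mean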); details: OD615, 24 h, at 10 µM, stronger effect = higher value
# [10] = S. cerevisiae growth inhibition in restrictive medium, OD615, pilot screen, restrictive growth control, yeast lifespan reduction project (AID 706;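 active = growth inhibition above a set limit, 3 SD over mean compound inhibition, in both replicates, cut at about 43% in these data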;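 note: modified DeaD lifespan yeast strain shifted to restrictive glucose medium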); details: OD615, 48 h, at 10 µM, stronger effect = higher value
# [11] = doxorubicin toxicity protection in MRP-1 cells – H69AR cells, CellTiter-Glo, duplicate, MRP-1 activator project, pilot screen (AID 807;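 active = viability increase at or above a cutoff of the median across tested compounds plus 3 SD, cut at about 8.5% in these data, passing the limit was not always enough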;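 note: compound pretreatment 18-22 h then 72 h combined with doxorubicin; 0% = doxorubicin alone and 100% = vehicle without doxorubicin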); details: H69AR viability with doxorubicin, CellTiter-Glo luminescence; at 10 µM; stronger effect = higher value
# [12] = viability of HCT116 without oncogenic beta-catenin – human colon tumor cells, pilot screen (AID 823;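 active = cell viability at or below a set limit in both duplicate runs, the limit being the all-compound median minus 4 SD, cut at about 23% in these data, passing the limit was not always enough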;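 note: 0% = wells killed by 20 µM Hyamine and 100% = untreated DMSO cell wells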); details: HCT116 beta-catenin knockout viability, CellTiter-Glo, 60 h; at 10 µM; stronger effect = lower value
# [13] = viability of PTEN-null HCT116 cells – cell-based, HCT116 clonal line, CellTiter-Glo, pilot screen (AID 824;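 active = viability at or below 27.92% in each of two runs, the all-compound median minus 4 SD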;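 note: 0% = 20 µM Hyamine control and 100% = vehicle cell control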); details: HCT116 PTEN-deleted viability, 60 h, at 10 µM, stronger effect = lower value
# [14] = RAM pathway blockade in budding yeast – dse1pr::URA3 reporter, 5-FOA selection, pilot screen (AID 869;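 active = inhibition over a set limit, the all-compound mean plus 3 SD, in both replicate runs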;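 note: 0% = DMSO wells with no growth and 100% = 10 µM 1-NA-PP1 with full growth; RAM network block rescues cells from 5-FOA so hits raise OD615 growth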); details: S. cerevisiae dse1pr::URA3 5-FOA growth, OD615, 2 d; at 10 µM; stronger effect = higher value; strain carries analog-sensitive mutant Cbk1 kinase
# [15] = RAM signaling pathway blockade in yeast – S. cerevisiae, Pdr1DBD-CYC8 efflux-inhibited sensitized strain, primary screen (AID 1298;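 active = RAM network inhibition above 8.4% in each of two replicates, 3 SD over the compound average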;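 note: 0% = DMSO untreated cells without growth and 100% = 10 µM 1-NA-PP1 full growth; higher means more yeast growth rescued from 5-FOA killing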); details: S. cerevisiae cbk1-as DSE1-URA3 strain, 5-FOA growth OD615, 2 d; at 50 µM; stronger effect = higher value
# [16] = H69AR cells + 2 uM doxorubicin, measured here: viability with 2 uM doxorubicin, stronger effect = lower value
# [17] = H69AR cells, compound alone cytotoxicity
# Sequence of Receptor tyrosine-protein kinase erbB-2 (Homo sapiens) (P04626 whole entry, looked up): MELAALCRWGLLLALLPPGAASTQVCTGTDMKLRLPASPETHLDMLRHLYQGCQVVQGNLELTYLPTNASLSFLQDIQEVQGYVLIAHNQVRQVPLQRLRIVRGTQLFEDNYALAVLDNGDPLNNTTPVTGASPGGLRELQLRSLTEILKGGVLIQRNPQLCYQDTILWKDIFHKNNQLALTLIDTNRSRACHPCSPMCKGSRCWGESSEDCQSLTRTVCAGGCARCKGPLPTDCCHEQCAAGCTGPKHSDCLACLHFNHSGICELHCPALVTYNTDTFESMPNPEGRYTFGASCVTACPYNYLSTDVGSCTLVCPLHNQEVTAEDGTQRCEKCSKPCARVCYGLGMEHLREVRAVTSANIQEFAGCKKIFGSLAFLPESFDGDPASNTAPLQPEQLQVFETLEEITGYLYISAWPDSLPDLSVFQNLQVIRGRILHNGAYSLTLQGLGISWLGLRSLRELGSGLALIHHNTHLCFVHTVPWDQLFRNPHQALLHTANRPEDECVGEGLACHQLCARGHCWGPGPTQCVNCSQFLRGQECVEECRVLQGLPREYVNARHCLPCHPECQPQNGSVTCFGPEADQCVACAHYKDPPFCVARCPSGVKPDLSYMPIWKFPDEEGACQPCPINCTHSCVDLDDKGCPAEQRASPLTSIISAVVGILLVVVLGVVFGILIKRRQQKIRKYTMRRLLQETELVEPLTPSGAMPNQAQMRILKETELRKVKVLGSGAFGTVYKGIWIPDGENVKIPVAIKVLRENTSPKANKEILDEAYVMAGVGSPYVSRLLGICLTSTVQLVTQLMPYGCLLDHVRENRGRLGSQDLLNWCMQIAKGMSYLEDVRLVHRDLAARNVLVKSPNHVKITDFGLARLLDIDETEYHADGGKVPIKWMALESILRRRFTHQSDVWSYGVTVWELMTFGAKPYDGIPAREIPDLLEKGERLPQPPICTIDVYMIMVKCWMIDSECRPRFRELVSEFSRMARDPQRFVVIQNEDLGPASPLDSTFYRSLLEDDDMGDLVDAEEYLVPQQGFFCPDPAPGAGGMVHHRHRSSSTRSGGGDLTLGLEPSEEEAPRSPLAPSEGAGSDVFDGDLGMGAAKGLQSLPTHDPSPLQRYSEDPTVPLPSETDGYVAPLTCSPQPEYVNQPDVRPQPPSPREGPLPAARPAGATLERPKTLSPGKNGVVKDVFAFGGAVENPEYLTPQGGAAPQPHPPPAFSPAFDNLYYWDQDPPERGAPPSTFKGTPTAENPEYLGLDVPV
Compound,viability [1] [%],Her2 level [2],viability [3],viability [4],viability [5],differential viability (reversal) ([6]; H69AR cells + 2 uM doxorubicin),"viability [6, 16] [%]","viability [6, 17] [%]",inhibition [7],inhibition [8],growth inhibition [9],growth inhibition [10],viability increase [11],viability [12],viability [13],inhibition [14],RAM network inhibition [15]
CN1CCC(NC(=O)c2cccs2)CC1,106,90% (inactive),106% (inactive),84.7% (inactive),91% (inactive),7.9% (inactive),83.1,91,-4.13% (inactive),7.5% (inactive),9.33% (inactive),17.3% (inactive),-0.16% (inactive),96.7% (inactive),94.9% (inactive),0.86% (inactive),1.18% (inactive)
CCCCN(C)Cc1c(O)ccc2c(-c3ccccc3)cc(=O)oc12,89,102% (inactive),89% (inactive),111% (inactive),96.7% (inactive),8.13% (inactive),88.6,96.7,-2.7% (inactive),2.95% (inactive),-4.28% (inactive),2.96% (inactive),-2.64% (inactive),91% (inactive),93.6% (inactive),0.605% (inactive),1.89% (inactive)
CCOC(=O)C1CCN(Cc2ccc(F)c(Br)c2)CC1,122,118% (inactive),122% (inactive),106% (inactive),85.5% (inactive),-7.29% (inactive),92.8,85.5,-1.17% (inactive),9.5% (inactive),-3.72% (inactive),-1.05% (inactive),-2.69% (inactive),90.4% (inactive),91.9% (inactive),2.35% (inactive),-0.36% (inactive)
CCOc1ccccc1C(=O)Nc1nnc(CC)s1,94.5,84% (inactive),94.5% (inactive),114% (inactive),97% (inactive),8.28% (inactive),88.7,97,-1.73% (inactive),3% (inactive),-0.29% (inactive),12.6% (inactive),-2.43% (inactive),96.3% (inactive),98.3% (inactive),0.31% (inactive),1.61% (inactive)
Cc1cc(C)n(-c2ccc(N3CCOCC3)nn2)n1,108,99% (inactive),108% (inactive),98.1% (inactive),89.5% (inactive),-4.32% (inactive),93.8,89.5,0% (inactive),0% (inactive),1.14% (inactive),10.2% (inactive),-0.17% (inactive),103% (inactive),101% (inactive),0.245% (inactive),-0.52% (inactive)
Cc1ccccc1-n1c(Cn2c(=O)sc3ccccc32)nnc1SCC(=O)N1CCCC1,109,90.5% (inactive),109% (inactive),98% (inactive),93.7% (inactive),12.6% (inactive),81.1,93.7,-4% (inactive),6.89% (inactive),-2.21% (inactive),6.39% (inactive),-0.45% (inactive),98.6% (inactive),104% (inactive),-0.765% (inactive),8.27% (inactive)
Cc1cnc(NC(=O)CSc2nnc(COc3c(C)cccc3C)o2)s1,83,102% (inactive),83% (inactive),79.9% (inactive),87.1% (inactive),-6.84% (inactive),94,87.1,-5.33% (inactive),4.83% (inactive),-10.4% (inactive),-2.15% (inactive),-0.06% (inactive),93.9% (inactive),86.1% (inactive),1.23% (inactive),0.63% (inactive)
COCCCNC(=O)CSc1ccc(Cl)cc1,94.5,85% (inactive),94.5% (inactive),81.8% (inactive),95.3% (inactive),3.39% (inactive),91.9,95.3,0% (inactive),-2.67% (inactive),1.36% (inactive),-6.93% (inactive),-1.7% (inactive),106% (inactive),97.8% (inactive),2.25% (inactive),2.53% (inactive)
O=C(CN1CCN(Cc2ccc(F)cc2Cl)C1=O)NCCCN1CCOCC1,99,104% (inactive),99% (inactive),95.2% (inactive),102% (inactive),14% (inactive),87.8,102,-3.07% (inactive),-5.08% (inactive),-6.96% (inactive),8.75% (inactive),-0.41% (inactive),94.5% (inactive),97.3% (inactive),0.47% (inactive),1.91% (inactive)
CC(=O)c1sc(NC(=O)C2COc3ccccc3O2)nc1C (stereo not given),102,97.5% (inactive),102% (inactive),80.7% (inactive),89.2% (inactive),11.4% (inactive),77.8,89.2,4.1% (inactive),3.5% (inactive),-8.75% (inactive),-3.37% (inactive),-1.12% (inactive),99.4% (inactive),99% (inactive),0.05% (inactive),-0.31% (inactive)
CC(=O)Nc1ccc(S(=O)(=O)N2CCN(C(=O)CCC3CCCC3)CC2)cc1,84,98.5% (inactive),84% (inactive),99% (inactive),92.9% (inactive),-9.75% (inactive),103,92.9,-1.2% (inactive),-4.35% (inactive),0.295% (inactive),-1.04% (inactive),-2.79% (inactive),78.7% (inactive),81.8% (inactive),0.505% (inactive),2.16% (inactive)
O=C(c1cnc2n(c1=O)CCS2)N(C1CCCCC1)C1CCCCC1,87,84% (inactive),87% (inactive),106% (inactive),102% (inactive),5.03% (inactive),97.4,102,-4.53% (inactive),-1% (inactive),2.67% (inactive),-18.9% (inactive),-2.34% (inactive),101% (inactive),92.3% (inactive),1.71% (inactive),2.61% (inactive)
COc1ccc(OC)c(C(C)NC=O)c1 (stereo not given),89,90.5% (inactive),89% (inactive),102% (inactive),99.5% (inactive),0.26% (inactive),99.2,99.5,-6.89% (inactive),-2.3% (inactive),-9.25% (inactive),-7.95% (inactive),-0.64% (inactive),95.2% (inactive),105% (inactive),1.43% (inactive),-0.21% (inactive)
CCN(CC)C(=O)COC(=O)c1ccc(O)cc1,90.5,102% (inactive),90.5% (inactive),103% (inactive),91.2% (inactive),-5.45% (inactive),96.7,91.2,1.73% (inactive),-5.97% (inactive),-6.88% (inactive),-17.4% (inactive),0.25% (inactive),95.6% (inactive),101% (inactive),1.32% (inactive),-0.27% (inactive)
COC(=O)C1=C(C)Nc2nnnn2C1c1ccc(Cl)cc1Cl (stereo not given),110,80% (inactive),110% (inactive),114% (inactive),93.3% (inactive),-5.04% (inactive),98.4,93.3,-1.97% (inactive),-0.63% (inactive),2.67% (inactive),-1.33% (inactive),-5.06% (inactive),98% (inactive),91.5% (inactive),0.54% (inactive),0.11% (inactive)
COc1cccc(C2C(C(=O)c3ccc(C)o3)=C(O)C(=O)N2CCCN(C)C)c1 (stereo not given),99.5,90.5% (inactive),99.5% (inactive),100% (inactive),108% (inactive),12.6% (inactive),95,108,-4.73% (inactive),7.14% (inactive),-10.7% (inactive),-11.7% (inactive),-1.16% (inactive),102% (inactive),96.1% (inactive),-0.125% (inactive),1.67% (inactive)
CN(C)c1oc(-c2ccccc2F)nc1C#N,95,99.5% (inactive),95% (inactive),82.3% (inactive),101% (inactive),11.8% (inactive),89.5,101,-2.8% (inactive),6.56% (inactive),-11.3% (inactive),-2.67% (inactive),-0.62% (inactive),112% (inactive),106% (inactive),0.58% (inactive),3.09% (inactive)
O=C(NCc1ccco1)C1CCN(c2ccc(N3CCOCC3)nn2)CC1,86.5,120% (inactive),86.5% (inactive),91.4% (inactive),83.6% (inactive),2.94% (inactive),80.6,83.6,-0.53% (inactive),-0.83% (inactive),0.41% (inactive),5.46% (inactive),-3.71% (inactive),95.2% (inactive),97.3% (inactive),0.935% (inactive),4.7% (inactive)
Cn1nnnc1SCC(=O)Nc1ccccc1-c1ccccc1,100,110% (inactive),100% (inactive),99% (inactive),91.2% (inactive),9.64% (inactive),81.6,91.2,-2.44% (inactive),-1.33% (inactive),-19.3% (inactive),-10.2% (inactive),-0.09% (inactive),97.4% (inactive),90% (inactive),0.31% (inactive),0.77% (inactive)
C=CCSc1nnc(Cc2c(C)[nH]c3ccccc23)o1,90.5,96% (inactive),90.5% (inactive),84.7% (inactive),92.2% (inactive),6.96% (inactive),85.3,92.2,-3.87% (inactive),-2.5% (inactive),1.6% (inactive),3.4% (inactive),-0.66% (inactive),99.7% (inactive),99.5% (inactive),-0.545% (inactive),1.36% (inactive)
